Test results as given in PubChem BioAssay (Tox21).
Inconclusive results are not listed. Activity calls are given as the source filed them. The call rests on the fitted dose curve.

What follows are compounds tested against Vitamin D3 receptor (Homo sapiens) (UniProt P11473) (assay: qHTS assay to identify small molecule agonists of the vitamin D receptor (VDR) signaling pathway (AID 743222)). Settings: HEK293T VDR-UAS-bla, beta-lactamase FRET ratio, 16 h; series mostly up to 63.5 µM.
From the text: National Center for Advancing Translational Sciences [NCATS]
NIH Chemical Genomics Center [NCGC]
U.S. Environmental Protection Agency [EPA]
National Institutes of Environmental Health Sciences [NIEHS]
National Toxicology Program [NTP]
U.S. Food and Drug Administration [FDA]
The vitamin D receptor (VDR), a member of nuclear hormone receptor superfamily, plays a critical role in calcium homeostasis and bone metabolism. It is also involved in cell differentiation and growth, and thrombogenicity.
Tox21 Assay Protocol Summary:
VDR-bla cells were dispensed at 2,000 cells/6 uL/well into black wall/clear-bottom 1536-well plates using a Multidrop Combi (Thermo Fisher Scientific, Waltham, MA) dispenser. After the assay plates were incubated at a 37C and 5% CO2 for 4 h, 23 nL of compounds dissolved in DMSO, positive controls or DMSO only was transferred to the assay plate by a Pintool station (Kalypsys, San Diego, CA). The plates were incubated at 37C and 5% CO2 for 16 h. After 1 uL of LiveBLAzerTM B/G FRET substrate was added using a Bioraptr Flying Reagent Dispenser (FRD) workstation (Beckman Coulter, Indianapolis, IN, USA), the plates were incubated at room temperature for 2 h, and fluorescence intensity was measured by an Envision plate reader (PerkinElmer, Shelton, CT).

Vitamin D3 receptor (Homo sapiens), sequence (P11473 whole entry, looked up): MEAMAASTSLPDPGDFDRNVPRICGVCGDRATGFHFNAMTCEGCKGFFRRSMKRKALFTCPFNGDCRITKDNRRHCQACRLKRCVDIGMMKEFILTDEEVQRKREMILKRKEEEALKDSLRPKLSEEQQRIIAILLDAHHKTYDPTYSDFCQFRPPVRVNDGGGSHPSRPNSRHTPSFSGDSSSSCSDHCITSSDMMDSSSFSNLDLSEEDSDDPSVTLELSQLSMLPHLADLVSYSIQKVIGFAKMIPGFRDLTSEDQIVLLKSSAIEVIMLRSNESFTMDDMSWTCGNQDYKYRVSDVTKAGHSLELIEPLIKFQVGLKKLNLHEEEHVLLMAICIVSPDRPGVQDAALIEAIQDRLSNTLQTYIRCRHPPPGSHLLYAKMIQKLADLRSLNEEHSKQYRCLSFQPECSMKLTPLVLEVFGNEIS

Structure (SMILES)	outcome
CC(=O)Nc1ccn(C2COC(COC(=O)c3ccccc3)O2)c(=O)n1 (stereo not given)	inactive
Cc1ccc(Cl)c(OCC(O)CNC(C)(C)C)c1 (stereo not given)	inactive
O=C(N[C@@H](Cc1ccccc1)[C@@H](O)C(=O)N1C[C@@H](O)[C@@H](O)C1)c1cc2cc(Cl)ccc2[nH]1	inactive
FC1(F)C(F)(F)C(F)(F)C2(F)C(F)(C1(F)F)C(F)(F)C(F)(F)C1(F)C(F)(F)C(F)(F)C(F)(F)C(F)(F)C12F (stereo not given)	inactive
Cc1c(Cl)cccc1[N+](=O)[O-]	inactive
O=C1c2ccccc2C(=O)C1c1ccc2ccccc2n1	inactive
Cc1cc(C)c(C)c(O)c1	inactive
CCC(C(=O)O)c1ccc(N2Cc3ccccc3C2=O)cc1 (stereo not given)	inactive
CCCCCC1CCC(=O)O1 (stereo not given)	inactive
Nc1ccc(-c2ccc(F)cc2)cc1	inactive
CCOc1ccc2c(c1)C(C)CC(C)(C)N2 (stereo not given)	inactive
CC(C(=O)O)c1ccc(/C=C2\CCCCC2=O)cc1 (stereo not given)	inactive
CCCc1ccc(OC)cc1	inactive
CCc1ccc(C(=O)C(C)CN2CCCCC2)cc1 (stereo not given)	inactive
C1CCN(CN2CCCCC2)CC1	inactive
CCCC1CCOC(C)S1 (stereo not given)	inactive
CC(O)CN (stereo not given)	inactive
CCC1=C(C)CN(C(=O)NCCc2ccc(S(=O)(=O)NC(=O)NC3CCC(C)CC3)cc2)C1=O (stereo not given)	inactive
OCCc1ccncc1	inactive
CCOC(C)OCC	inactive

Structure (SMILES)	outcome
CC1(C)[C@@H]2CC[C@]3(C2)[C@@H]1C(=O)CCC3(C)C	inactive
CC(C)(C)c1ccc(CCC=O)cc1	inactive
C=CC(C)CCC=C(C)C (stereo not given)	inactive
CCCCCCOC(=O)c1ccccc1	inactive
O=C(Cl)c1ccc(F)c(Cl)c1	inactive
O=P(c1ccccc1)(c1ccccc1)c1ccccc1	inactive
O=C(Nc1ccc2c(c1)Cc1ccccc1-2)C(F)(F)F	inactive
CCCCCCC/C=C/C=O	inactive
O=C(O)c1cccc(C(=O)O)c1C(=O)O	inactive
C[C@H](N)C(=O)N[C@@H](C)C(=O)NC1[C@H]2CN(c3nc4c(cc3F)c(=O)c(C(=O)O)cn4-c3ccc(F)cc3F)C[C@@H]12 (stereo not given in full)	inactive
CO[C@@H]1COCC[C@@H]1N[C@@H]1CC[C@@](C(=O)N2CCc3ncc(C(F)(F)F)cc3C2)(C(C)C)C1	inactive
Cc1ccc2ccccc2c1[N+](=O)[O-]	inactive
C=Cc1ccc(C=C)cc1	inactive
CC(=O)c1cccnc1	inactive
CC1(C)CC(O)CC(C)(C)N1[O]	inactive
CCC(=O)O[C@]1(C(=O)COC)[C@@H](C)C[C@H]2[C@@H]3CCC4=CC(=O)C=C[C@]4(C)C3(F)[C@@H](O)C[C@@]21C (stereo not given in full)	inactive
O=C(O)COCC(=O)O	inactive
C=CC(=O)NC(C)(C)C	inactive
CCCCCCCCC(=O)OCC(C)OC(=O)CCCCCCCC (stereo not given)	inactive
CC(=O)c1ccc(Cl)c(Cl)c1Cl	inactive
